We go through eight compounds from ChEMBL document CHEMBL3988442, “University of Dundee, Small-Polar-MMV Screening Library” (2021).

For some of these results: Results with a measured potency or affinity are listed apart.

Holding throughout (design): scale not given: direction of the effect not stated beside the values
Assay [1] addresses Protein translocase subunit SecA (Escherichia coli (strain K12)) (UniProt P10408). As to the kind of experiment: Assay to Identify E. coli SecA ATPase Inhibitors. The assay is classed as functional. Particulars: 30 µM.
Assay [2] concerns the target T1, Ubiquitin-activating enzyme e1, putative (Leishmania donovani (strain BPK282A1)) (UniProt E9BSI1).
T1 sequence (whole entry): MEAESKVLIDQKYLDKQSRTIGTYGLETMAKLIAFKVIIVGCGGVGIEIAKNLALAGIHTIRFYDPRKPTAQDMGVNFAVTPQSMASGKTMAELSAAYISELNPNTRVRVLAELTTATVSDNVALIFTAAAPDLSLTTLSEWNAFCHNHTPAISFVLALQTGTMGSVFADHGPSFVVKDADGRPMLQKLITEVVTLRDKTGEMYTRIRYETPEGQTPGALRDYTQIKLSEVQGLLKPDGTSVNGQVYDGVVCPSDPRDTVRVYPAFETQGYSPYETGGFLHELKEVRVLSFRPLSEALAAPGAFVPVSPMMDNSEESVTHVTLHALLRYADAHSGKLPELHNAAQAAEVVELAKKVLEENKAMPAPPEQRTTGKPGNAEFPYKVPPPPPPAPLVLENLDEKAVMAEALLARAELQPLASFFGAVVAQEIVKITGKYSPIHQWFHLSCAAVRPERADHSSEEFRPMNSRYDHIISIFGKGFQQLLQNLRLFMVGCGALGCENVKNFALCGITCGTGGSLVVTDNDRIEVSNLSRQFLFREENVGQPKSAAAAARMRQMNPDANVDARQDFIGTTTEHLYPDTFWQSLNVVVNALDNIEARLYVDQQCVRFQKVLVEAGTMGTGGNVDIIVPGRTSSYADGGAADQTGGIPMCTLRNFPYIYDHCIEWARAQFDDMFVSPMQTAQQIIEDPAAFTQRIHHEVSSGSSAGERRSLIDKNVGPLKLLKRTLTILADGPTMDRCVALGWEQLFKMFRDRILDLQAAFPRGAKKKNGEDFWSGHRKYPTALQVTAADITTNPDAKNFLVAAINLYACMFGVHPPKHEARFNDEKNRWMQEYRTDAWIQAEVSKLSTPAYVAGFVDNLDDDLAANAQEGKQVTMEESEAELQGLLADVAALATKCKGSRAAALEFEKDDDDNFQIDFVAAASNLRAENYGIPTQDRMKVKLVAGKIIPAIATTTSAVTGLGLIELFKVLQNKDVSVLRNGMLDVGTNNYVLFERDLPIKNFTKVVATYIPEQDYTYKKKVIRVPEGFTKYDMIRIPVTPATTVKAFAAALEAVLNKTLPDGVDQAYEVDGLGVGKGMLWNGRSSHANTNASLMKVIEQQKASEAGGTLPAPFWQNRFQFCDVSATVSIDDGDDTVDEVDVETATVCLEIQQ
As to the kind of experiment: Leishmania donovani Ubiquitin Activating Enzyme (LdE1). The assay is classed as functional. Particulars: 30 µM.

Assay [3] concerns the target AMP-activated protein kinase, AMPK (Homo sapiens) (UniProt P54646+O43741+P54619+Q9UGJ0+Q9Y478+Q13131+Q9UGI9). As to the kind of experiment: AMP-dependent Kinase enzyme assay. An in vitro enzyme assay that detects ADP turnover that is directly proportional to AMPK activity. This uses naive AMPK that is activated during the assay with MK-8722. Format: functional. The note with it: 30 µM.

In assay [4] the target is Sialic acid-binding Ig-like lectin 9 (Homo sapiens) (UniProt Q9Y336). As to the kind of experiment: Hs-Siglec9 ALPHAscreen SOP 20170721. The note with it: 10 µM.
For the next assay, the system named is Trypanosoma cruzi. As to the kind of experiment: Trypanosoma cruzi phosphomannomutase and mannose-1-phosphate guanylyltransferase assay. The assay is classed as functional. Particulars: 10 µM.
Assay [5] deals with T2, Arginase-2, mitochondrial (Homo sapiens) (UniProt P78540).
T2 sequence (whole entry): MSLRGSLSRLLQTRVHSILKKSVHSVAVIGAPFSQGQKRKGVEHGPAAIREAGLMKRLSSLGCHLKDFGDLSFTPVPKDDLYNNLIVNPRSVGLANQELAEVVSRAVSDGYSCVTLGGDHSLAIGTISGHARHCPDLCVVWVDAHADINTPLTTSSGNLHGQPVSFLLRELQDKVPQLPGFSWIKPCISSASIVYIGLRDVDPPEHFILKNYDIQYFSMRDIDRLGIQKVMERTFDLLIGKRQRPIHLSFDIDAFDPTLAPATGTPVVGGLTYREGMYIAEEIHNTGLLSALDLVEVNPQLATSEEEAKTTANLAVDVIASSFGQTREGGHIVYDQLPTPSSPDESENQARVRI
As to the kind of experiment: in vitro enzyme assay to detect the production of urea directly proportional to the activity of Arginase II. Further: in the data most compounds retested in dose-response had high values. The assay is classed as functional. Particulars: 33.3 µM.

In assay [6] the target is T3, Proteasome subunit beta (Trypanosoma cruzi) (UniProt O96673).
T3 sequence (whole entry): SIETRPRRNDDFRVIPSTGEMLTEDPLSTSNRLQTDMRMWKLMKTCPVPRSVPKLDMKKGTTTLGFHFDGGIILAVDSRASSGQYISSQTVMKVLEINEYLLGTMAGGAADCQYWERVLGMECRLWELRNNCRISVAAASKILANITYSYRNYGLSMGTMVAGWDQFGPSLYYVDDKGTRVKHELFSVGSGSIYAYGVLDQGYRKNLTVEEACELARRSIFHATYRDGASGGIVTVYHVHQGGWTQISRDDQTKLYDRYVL
As to the kind of experiment: Trypanosoma cruzi proteasome chymotrypsin-like activity (TcProtChymo) assay. Further: in the data most compounds retested in dose-response had high values. Particulars: 9.37 µM. Format: functional.

The species named for another assay is Homo sapiens. As to the kind of experiment: To identify inhibition of the IFN signalling (Jak-Stat) pathway via expression of an eGFP reporter gene under the control of an IFN-stimulated response element (ISRE) containing MxA promoter. Format: functional. The note with it: 30 µM.
Assay [7] addresses T4, Tyrosyl-tRNA synthetase, putative (Trypanosoma cruzi (strain CL Brener)) (UniProt Q4DSP6).
T4 sequence (whole entry): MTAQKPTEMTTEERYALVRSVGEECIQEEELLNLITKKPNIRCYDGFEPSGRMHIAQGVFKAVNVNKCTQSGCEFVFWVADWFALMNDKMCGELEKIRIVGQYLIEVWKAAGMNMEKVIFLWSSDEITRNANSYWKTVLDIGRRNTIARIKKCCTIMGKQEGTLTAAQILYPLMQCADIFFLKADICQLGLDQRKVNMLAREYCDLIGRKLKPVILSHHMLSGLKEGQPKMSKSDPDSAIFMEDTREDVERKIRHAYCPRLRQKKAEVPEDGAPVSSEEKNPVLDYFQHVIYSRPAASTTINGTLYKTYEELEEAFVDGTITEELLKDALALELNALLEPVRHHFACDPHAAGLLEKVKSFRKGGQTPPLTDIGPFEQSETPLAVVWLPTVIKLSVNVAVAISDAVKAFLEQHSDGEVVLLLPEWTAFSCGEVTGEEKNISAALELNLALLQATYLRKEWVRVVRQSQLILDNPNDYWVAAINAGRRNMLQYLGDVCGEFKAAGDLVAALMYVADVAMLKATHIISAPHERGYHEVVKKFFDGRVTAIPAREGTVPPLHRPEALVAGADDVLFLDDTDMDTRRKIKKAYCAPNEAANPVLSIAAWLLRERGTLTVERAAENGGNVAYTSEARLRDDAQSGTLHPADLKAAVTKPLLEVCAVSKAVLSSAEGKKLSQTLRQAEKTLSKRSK
As to the kind of experiment: Trypanosoma cruzi tyrosyl tRNA synthetase (TcYRS) _High Tyrosine SOP. Further: in the data most compounds retested in dose-response had high values. Format: functional. The note with it: 30 µM.

The target in assay [8] is T4, Tyrosyl-tRNA synthetase, putative (Trypanosoma cruzi (strain CL Brener)). As to the kind of experiment: Trypanosoma cruzi tyrosyl tRNA synthetase (TcYRS) SOP. Format: functional. The note with it: 30 µM.
In assay [9] the target is Chromo domain-containing protein 1 (Saccharomyces cerevisiae (strain ATCC 204508 / S288c) (Baker's yeast)) (UniProt P32657). As to the kind of experiment: ScCHD-1 Enzyme Inhibition Assay. Further: in the data most compounds retested in dose-response had high values. Format: functional. Particulars: 30 µM.
Chain of Chromo domain-containing protein 1 (Saccharomyces cerevisiae (strain ATCC 204508 / S288c) (Baker's yeast)) (P32657 whole entry, the tested form may be a part): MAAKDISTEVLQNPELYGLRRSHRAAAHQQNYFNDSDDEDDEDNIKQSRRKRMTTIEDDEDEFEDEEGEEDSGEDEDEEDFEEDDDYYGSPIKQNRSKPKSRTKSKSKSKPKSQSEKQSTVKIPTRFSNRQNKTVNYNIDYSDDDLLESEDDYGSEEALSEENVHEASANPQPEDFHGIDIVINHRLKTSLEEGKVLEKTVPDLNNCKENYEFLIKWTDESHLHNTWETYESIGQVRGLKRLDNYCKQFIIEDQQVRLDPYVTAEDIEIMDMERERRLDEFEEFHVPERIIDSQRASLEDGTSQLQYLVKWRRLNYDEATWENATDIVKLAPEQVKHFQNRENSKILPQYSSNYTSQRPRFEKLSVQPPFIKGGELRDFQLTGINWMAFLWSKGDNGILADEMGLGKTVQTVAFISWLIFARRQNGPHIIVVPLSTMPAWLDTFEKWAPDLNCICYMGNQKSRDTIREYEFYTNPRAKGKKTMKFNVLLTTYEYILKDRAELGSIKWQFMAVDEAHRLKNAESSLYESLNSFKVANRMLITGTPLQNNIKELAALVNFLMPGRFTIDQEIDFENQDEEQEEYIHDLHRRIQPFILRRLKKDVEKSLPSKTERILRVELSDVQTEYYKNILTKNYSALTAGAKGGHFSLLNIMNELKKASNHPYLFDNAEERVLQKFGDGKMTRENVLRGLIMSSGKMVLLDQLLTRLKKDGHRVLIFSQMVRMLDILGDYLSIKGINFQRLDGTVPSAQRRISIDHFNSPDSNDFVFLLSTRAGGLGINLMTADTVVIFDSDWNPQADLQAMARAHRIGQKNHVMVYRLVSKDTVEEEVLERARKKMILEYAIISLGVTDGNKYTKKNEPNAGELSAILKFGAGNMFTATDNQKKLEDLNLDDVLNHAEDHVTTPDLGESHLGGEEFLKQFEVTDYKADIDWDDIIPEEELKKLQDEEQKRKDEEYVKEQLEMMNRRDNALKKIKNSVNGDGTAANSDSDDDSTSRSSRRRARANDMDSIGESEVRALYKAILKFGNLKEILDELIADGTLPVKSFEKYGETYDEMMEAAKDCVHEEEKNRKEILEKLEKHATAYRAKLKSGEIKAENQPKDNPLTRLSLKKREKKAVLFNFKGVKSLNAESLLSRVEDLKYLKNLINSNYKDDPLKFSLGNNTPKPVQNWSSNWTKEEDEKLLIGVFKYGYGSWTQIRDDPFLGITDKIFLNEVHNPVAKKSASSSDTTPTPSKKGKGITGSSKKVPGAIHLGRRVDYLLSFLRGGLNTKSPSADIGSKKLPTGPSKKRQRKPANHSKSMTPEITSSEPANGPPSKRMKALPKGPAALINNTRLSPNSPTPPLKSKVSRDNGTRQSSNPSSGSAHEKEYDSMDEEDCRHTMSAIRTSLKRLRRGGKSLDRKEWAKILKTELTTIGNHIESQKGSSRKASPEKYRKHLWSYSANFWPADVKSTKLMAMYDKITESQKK

Chain of Protein translocase subunit SecA (Escherichia coli (strain K12)) (P10408 whole entry): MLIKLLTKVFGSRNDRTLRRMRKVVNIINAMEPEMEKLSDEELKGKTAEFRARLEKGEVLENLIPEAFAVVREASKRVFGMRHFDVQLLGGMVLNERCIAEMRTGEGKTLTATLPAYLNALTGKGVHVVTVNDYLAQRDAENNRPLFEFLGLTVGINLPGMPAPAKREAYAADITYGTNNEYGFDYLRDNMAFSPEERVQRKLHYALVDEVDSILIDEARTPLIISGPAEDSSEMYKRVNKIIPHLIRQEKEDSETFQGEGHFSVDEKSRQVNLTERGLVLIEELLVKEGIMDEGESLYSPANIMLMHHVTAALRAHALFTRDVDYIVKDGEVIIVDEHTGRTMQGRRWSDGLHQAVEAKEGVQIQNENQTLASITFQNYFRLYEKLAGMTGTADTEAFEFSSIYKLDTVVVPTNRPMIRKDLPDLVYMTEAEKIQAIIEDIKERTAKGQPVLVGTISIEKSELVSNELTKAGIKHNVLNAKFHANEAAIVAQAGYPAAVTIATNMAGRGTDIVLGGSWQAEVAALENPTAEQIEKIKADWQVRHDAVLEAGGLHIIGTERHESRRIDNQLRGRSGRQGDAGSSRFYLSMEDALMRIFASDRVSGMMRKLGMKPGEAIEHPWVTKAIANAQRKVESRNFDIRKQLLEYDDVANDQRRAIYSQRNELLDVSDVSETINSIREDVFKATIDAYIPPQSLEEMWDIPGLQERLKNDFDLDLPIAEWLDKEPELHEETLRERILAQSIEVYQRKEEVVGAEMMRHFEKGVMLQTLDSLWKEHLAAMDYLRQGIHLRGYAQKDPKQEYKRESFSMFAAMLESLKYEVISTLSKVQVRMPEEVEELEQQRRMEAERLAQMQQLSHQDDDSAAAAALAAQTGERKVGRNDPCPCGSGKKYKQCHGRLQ
Chain of Sialic acid-binding Ig-like lectin 9 (Homo sapiens) (Q9Y336 whole entry): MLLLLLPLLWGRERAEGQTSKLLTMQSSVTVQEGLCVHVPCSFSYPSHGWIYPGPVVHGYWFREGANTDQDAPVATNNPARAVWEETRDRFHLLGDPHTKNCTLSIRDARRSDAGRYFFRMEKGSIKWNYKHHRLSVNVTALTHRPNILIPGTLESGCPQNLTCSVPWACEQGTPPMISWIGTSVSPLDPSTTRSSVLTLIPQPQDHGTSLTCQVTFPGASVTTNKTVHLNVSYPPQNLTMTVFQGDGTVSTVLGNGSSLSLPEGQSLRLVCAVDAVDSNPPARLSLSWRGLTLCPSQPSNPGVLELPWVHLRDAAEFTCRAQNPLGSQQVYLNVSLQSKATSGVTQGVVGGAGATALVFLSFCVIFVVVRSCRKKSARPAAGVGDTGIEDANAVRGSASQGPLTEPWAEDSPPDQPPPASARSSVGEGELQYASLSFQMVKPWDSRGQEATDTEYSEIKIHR

Turning to `O=C(c1ccccn1)N1CCCC(c2nccn2CC2CCC2)C1` (stereo not drawn), the Percent Effect in assay [1] was -7.93%; in assay [2], 0%; in assay [3], -15.1%; in [4], 2.39%; in the assay with Trypanosoma cruzi, -2.35%; in [5] it was -2.27%. The Percent Effect in assay [6] is 3.37%; in the assay filed under Homo sapiens it was 7.95%; in [7], 0%; in assay [8], 0%; in assay [9], -2.91%.

`Cc1noc(C)c1CNc1cc(N2CCCC2CO)ncn1` (stereo not drawn): the Percent Effect in assay [1] is -2.84%; in assay [2], 6.33%; in assay [3] it was -25.2%; in assay [4] it was 4.54%; in the assay on Trypanosoma cruzi it was 1.54%; in assay [5] it was 1.5%. The Percent Effect in assay [6] was 1.03%; in the assay listed under Homo sapiens, -8.87%; in assay [7], 0%; in [8], 12.7%; in assay [9], -23.1%.

With `COc1ncccc1NC(=O)N1CCC(CNC(C)=O)CC1`, the Percent Effect was -3.02% in assay [1]; 5.33% in [2]; -2.93% in assay [3]; 4.72% in assay [4]; 3.02% in the assay with Trypanosoma cruzi; 3.12% in assay [5]. For the same compound, the Percent Effect in [6] is 7.5%; in the assay listed under Homo sapiens, 20.5%; in [7], 4.92%; in assay [8] it was 13.6%; in assay [9], -8%.

`CN(Cc1ccsc1)C(=O)CN1CCCC1Cn1cccn1` (stereo not drawn): the Percent Effect is -3.48% in [1]; -18.2% in assay [2]; 2.08% in assay [3]; -4.38% in assay [4]; 5% with Trypanosoma cruzi; -1.05% in assay [5]. Moreover, the Percent Effect was 3.8% in assay [6]; -6.97% in the assay filed under Homo sapiens; 11.4% in [7]; 7.06% in [8]; 4.97% in [9].

`COc1c(CNCCNC(=O)c2ccco2)c(C)nn1C`: the Percent Effect was -4.26% in assay [1]; 2.7% in assay [2]; -4.46% in [3]; 0.652% in [4]; -1.39% in the assay with Trypanosoma cruzi; -0.185% in assay [5]. Moreover, the Percent Effect worked out at 4.31% in assay [6]; 11.3% in the assay listed under Homo sapiens; 3.96% in assay [7]; 11% in [8]; 0.206% in assay [9].

As to `O=C(C1CC=CC1)N1CCc2c(COCc3ccncc3)cncc2C1`, the Percent Effect in [1] was 0.346%; in assay [2], 5.48%; in assay [3], 3.39%; in [4], 12.2%; in the assay on Trypanosoma cruzi, 0.198%; in assay [5] it was -1.2%. The Percent Effect in [6] is 29.9%; in the assay filed under Homo sapiens it was -4.59%; in assay [7], 11.5%; in [8] it was 11.1%; in [9], -4.36%.

In the case of `C[C@@H]1CN(C(=O)NC2CC2)C[C@]12CCN(c1ccsc1)C2=O`, the Percent Effect was -4.11% in [1]; 5.33% in assay [2]; 8.07% in [3]; 0.822% in assay [4]; -4.13% in the assay with Trypanosoma cruzi; 2.1% in assay [5]. The Percent Effect in [6] was 2.56%; in the assay filed under Homo sapiens, 8.5%; in assay [7], 4.25%; in assay [8] it was 11.5%; in assay [9] it was -3.74%.

Regarding `O=C(NCc1ccc(-n2cncn2)nc1)c1ccc2c(c1)CCO2`, the Percent Effect in assay [1] is -5.02%; in assay [2], 8.11%; in assay [3], -9.05%; in [4], 1.05%; with Trypanosoma cruzi, 1.79%; in assay [5], -2.4%. Also, the Percent Effect is -3.96% in assay [6]; 14.7% in the assay listed under Homo sapiens; 7.39% in assay [7]; 13.6% in [8]; -6.1% in [9].
